The list is not random: actives were taken first. Their share in the collection is about 3.1%.
BRCA1 expr act: increases BRCA1 expression. MCF7-BRCA1-FFLuc reporter, luminescence, 48 h; response scale: scaled: vehicle 0%, 10 µM genistein 100%. Potency, µM (series often up to 46.1 µM), inactives show at the top dose activation, actives largely listed as activators. hit rate 1.1% among 380,000. AID 624202; also: potency is read from the fitted curve at half-maximal effect; nearly all actives have a fitted effect of over 80% in size
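Quantitative HTS in MCF7 cells stably reporting BRCA1 expression via firefly luciferase. Compound treatment lasts 48 h at 37 °C in phenol-red free MEM. Activation is expressed relative to genistein at 10 microM and DMSO.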
Nrf2 ARE act: activates Nrf2 signaling; AREc32 ARE-luciferase reporter (MCF7-derived line), luminescence, 24 h; Potency, µM (top dose mostly 46.1 µM), for the others: at the highest dose activation, most hits filed as activators; hit rate 0.31% among 410,000; also: potency is read from the fitted curve at half-maximal effect; % of control where 0% means no effect; nearly all actives have a fitted effect of over 65% in size
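Steps: seed AREc32_Fluc cells (1000/well, 5% FBS OPTI-MEM); incubate overnight at 37 deg C; add 23 nL compound; incubate 24 hr; add Steady-Glo; hold 30 min RT; read luminescence.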
ELG1 repair inh: blocks ELG1-dependent DNA repair in HEK293T cells | HEK293T ELG1-luciferase reporter, luminescence, 16 h; DNA damage induced by 5-fluorouridine | Potency, µM (titrated, usually from 46.1 µM), for the others: at the highest dose activity change, negative = inhibition, hits mostly inhibitors | hit rate 2.3% among 330,000 | AID 504467; also: potency is read from the fitted curve at half-maximal effect; % is scaled to controls: 0 for no effect and ±100 for the full control effect; nearly all actives have a fitted effect of over 55% in size
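Cells (2,000 per well) received 5-fluorouridine plus test compound or DMSO and were incubated 16 hr at 37 °C, 5% CO2. Luciferase activity was read by luminescence 30 min after ONE-Glo addition; signal suppression marked inhibition of damage-induced ELG1 function.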
IL-2 act: activators of IL-2; IL-2 activation reporter assay, cell-based qHTS; stimulated with anti-CD3/CD4/CD28 beads; in transgenic mouse T cells; activation, % (series mostly up to about 46 µM); hit rate 0.065% among 360,000; in the data active = activation above about 50%; inconclusive = mostly about 30% to 49%; also: 0% is about no effect
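Screening format: compound pinned onto unstimulated transgenic mouse T cells, 60 min incubation, then anti-CD3/anti-CD4/anti-CD28 bead stimulation for 18 hours at 37 degrees C, followed by EGFP and DsRed detection.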
* hit, by the source's call; ? = inconclusive; / = no result given. Unless noted, calls follow the shape of the dose curve; as a rule, active = well fitted curve in the direction sought with a large enough effect; inconclusive = small, poorly fitted or top-dose-only effect, or another doubt; inactive = no such curve, though single readings can be large; an effect the other way counts as inactive or inconclusive.

SMILES | BRCA1 expr act | Nrf2 ARE act | ELG1 repair inh | IL-2 act
CCN(CC)S(=O)(=O)c1ccc2c(c1)c(=O)c(C(=O)NCc1ccc(Cl)cc1)cn2C | -19% | 0% | / | /
Cc1ccc(NC(=S)NC(=O)c2cccs2)cc1F | 3.5µM* | ? | ? | 0
Cc1ccc(C(=O)OCC(=O)Nc2sccc2C(N)=O)cc1NC(=O)c1ccco1 | 4% | 3% | 8.2µM* | -2
Cc1nc(COC(=O)c2c(C)nn(-c3ccccc3)c2C)cs1 | 13µM* | 2% | ? | -2
CC1CCc2c(C(=O)NCC3CCCO3)csc2C1 (centres undefined) | 11µM* | 3% | ? | 0
CC1CCc2c(C(=O)NCc3ccccn3)csc2C1 (centres undefined) | 11µM* | 4% | ? | -2
Cc1onc(-c2ccccc2)c1C(=O)OCC(=O)Nc1ccc2c(c1)OCO2 | -33% | 0% | -22% | -1
O=C(CN1CCN(Cc2ccccc2)CC1)N/N=C/c1ccc(Br)s1 | -26% | 2% | 9.2µM* | -2
O=C(CCCCCn1c(=S)[nH]c2cc3c(cc2c1=O)OCO3)N1CCN(c2ccccc2)CC1 | 0% | 0% | 2% | -2
CCOC(=O)C1CCCN(C(=O)CN2C(=O)c3ccccc3C2=O)C1 (centres undefined) | 4% | 0% | 5% | -2
COc1ccc(C2Nc3ccc(NC(C)=O)cc3C(=O)N2Cc2cccc(Cl)c2)cc1COc1ccc(NC(C)=O)cc1 (centres undefined) | 0% | / | / | /
COc1ccc(C(=O)/C=C/c2ccc(O)cc2)c2c1CC(O)C(C)(C)O2 (centres undefined) | -45% | 10% | 23µM* | 0
COc1ccc(CCn2c3c(c(=O)[nH]c2=O)C(NC(=O)c2ccc(C(C)(C)C)cc2)(C(F)(F)F)C(=O)N3)cc1OC (centres undefined) | / | 0% | / | /
CCOc1ccc(CNC(=O)C2CCCN(c3nn4cc(-c5ccc(OC)cc5)nc4s3)C2)cc1 (centres undefined) | / | 4% | / | /
COc1ccc(S(=O)(=O)N2CCCCC2)cc1NC(=O)C1COc2ccccc2O1 (centres undefined) | -15% | 2% | 18µM* | -1
CC(=O)Nc1cccc(OCC(O)Cn2c(C)nc3ccccc32)c1 (centres undefined) | -1% | 0% | ? | -2
COc1ccc(OC)c(-c2cc(C(=O)Nc3cc(C)n(Cc4ccc(Cl)cc4)n3)no2)c1 | -91% | 4% | 21µM* | -3
COc1ccc(CN(CCC(c2ccc(F)cc2)C2CCOC(C)(C)C2)C(=O)c2ccco2)cc1 (centres undefined) | -95% | -3% | 10µM* | -5
O=C(Nc1ccccc1)N1CCCC2CCCCC21 (centres undefined) | 11µM* | 1% | ? | 0
CCOC(=O)C1CCCN(C(=O)c2ccc3c(c2)N(C)C(=O)/C(=C/c2ccccc2Cl)S3)C1 (centres undefined) | -21% | 2% | 15µM* | -4
CCCN(CCC)C(=O)c1ccc2nc(-c3ccc(OC)c(OC)c3)c(-c3ccc(OC)c(OC)c3)nc2c1 | -28% | 1% | 12µM* | 1
O=C(CCc1ccccc1)n1nc(-c2ccco2)nc1SCc1ccccc1 | 10µM* | 6% | ? | -1
O=C1C(NS(=O)(=O)c2ccccc2)=C(N2CCN(c3ccc(F)cc3)CC2)C(=O)c2ccccc21 | -26% | 0% | 23µM* | -1
CCn1c(/C=C/c2ccccc2)nc2ccccc2c1=O | -34% | 3.5µM* | -19% | 1
Cc1cc(C)cc(C(=O)Nc2ccc(N3CCN(C(=O)c4ccco4)CC3)cc2)c1 | -45% | -1% | 21µM* | -3
SMILES | BRCA1 expr act | Nrf2 ARE act | ELG1 repair inh | IL-2 act
CCC(=O)N1CCc2cc(Br)cc(S(=O)(=O)N3CCC(C(=O)NC(C)(C)C)CC3)c21 | -13% | -1% | 7.3µM* | 0
O=C(Cn1nnc2ccccc21)Nc1ccc([N+](=O)[O-])cc1 | 11% | 0% | 8% | 4
CCOc1ccccc1NC(=O)C1CCN(S(=O)(=O)c2c(C)noc2/C=C/c2ccc(C)cc2)CC1 | -6% | 0% | / | /
O=C(NNC(=O)c1cccs1)c1ccccc1 | 53% | 0% | ? | -2
Cc1ccccc1NS(=O)(=O)c1ccc2[nH]cc(C(=O)N3CCCC3)c(=O)c2c1 | / | 0% | / | /
COC(=O)c1cc2oc(C)cc2n1CC(=O)Nc1ccc(C)cc1C | / | 0% | / | /
Cc1c(CCC(=O)NCc2ccc(F)cc2)c(=O)oc2cc(O)ccc12 | / | 3% | / | /
CC(=O)c1c(C)[nH]c(C(=O)OCC(=O)Nc2cc(S(=O)(=O)N3CCCC3)ccc2Cl)c1C | -51% | 4% | 16µM* | -1
COc1ccc(CCNc2ncnc3cc(OC)c(OC)cc23)cc1OC | -36% | 1% | 8.2µM* | -2
CN(CC(=O)Nc1cccc(F)c1)C(=O)CCNC(=O)c1ccc(Br)cc1 | 49% | 8% | ? | -1
O=c1c2ccccc2n(Cc2ccccc2Cl)c(=O)n1CCc1ccccc1 | -22% | 5% | / | /
COc1cc(NC(=O)c2cc3cc4ccc(OC)c(Cl)c4nc3s2)cc(OC)c1 | / | -1% | / | /
COc1cc(C2Nc3cccc4cccc(c34)N2)ccc1O | -30% | 1% | -9% | 0
CC(C)(C)NC(=O)N1CCN(c2nc3ccc(Cl)cc3s2)CC1 | 10µM* | 0% | 17% | -4
OC1CCCN(c2c3c(nc4cc(-c5cccc(Cl)c5)nn24)CCC3)C1 (centres undefined) | -41% | 3% | 21µM* | 1
Cc1cc2nc(-c3cccc(Br)c3)c(Cc3ccccc3)n2c(C)c1Br | -42% | 11µM* | / | 2
O=C(NCc1ccco1)c1cnc2sccn2c1=O | 34% | 21% | 14% | 3
Cc1cc2cc(C(c3nnnn3C3CCCC3)N(Cc3cccnc3)Cc3ccco3)c(=O)[nH]c2cc1C (centres undefined) | -71% | 9% | 18µM* | -2
O=C(Nc1ccc2oc(-c3cccc4c(Br)cccc34)nc2c1)c1ccc(F)cc1 | / | -1% | / | /
CC(C(=O)c1ccc(-c2ccccc2)cc1)[n+]1ccccc1 (centres undefined) | -49% | 2% | 3% | -3
Cc1ccc(CNC(=O)Nc2cccc(C)c2)cc1 | 8.9µM* | 4% | ? | 0
CCN(CC)S(=O)(=O)c1nnc(NC(=O)c2ccc(Br)cc2)s1 | / | 0% | / | /
N#CN=c1snc(-c2ccccc2)n1-c1ccc(Cl)cc1 | -47% | / | / | /
Cc1ccc(-c2noc(-c3cccs3)n2)cc1 | -3% | 11µM* | ? | -1
N/C(=N\N=C\c1ccc(Br)o1)c1nonc1N | 10µM* | ? | ? | -1
SMILES | BRCA1 expr act | Nrf2 ARE act | ELG1 repair inh | IL-2 act
C/C(CCN1CCc2nc(-c3ccccc3)c(-c3ccccc3)cc2C1)=N\O[C@@H](C)c1cn([C@H](CO)Cc2ccccc2)nn1 | / | / | 21µM* | /
O=c1c2cccnc2n(Cc2ccccc2F)c(=O)n1Cc1ccccc1Cl | 0% | -1% | / | /
Cc1ccc(-n2nc(C)c3c(-c4cccs4)c(C#N)c(N)nc32)cc1 | -79% | 5% | 13µM* | 6
O=C(Nc1ccccc1C(=O)NCCc1ccccc1)c1ccco1 | 2% | 2.8µM* | ? | 0
O=C(Nc1nc2ccccc2[nH]1)c1cccc(Cl)c1 | ? | 5µM* | ? | 0
CC(C)Cn1c(=O)c2ccccc2n2c(CCC(=O)NC(C)c3ccccc3)nnc12 (centres undefined) | / | -1% | / | /

Bioassay records: PubChem BioAssay, National Center for Advancing Translational Sciences (NCATS)
